Measurements published in PubChem BioAssay AID2685 (National Center for Advancing Translational Sciences (NCATS), 2010).
The campaign covered roughly 320,000 compounds. About 2,100 (0.66%) were called active. Roughly 53% stayed inconclusive and do not appear here. The call rests on the fitted dose curve; in most records, active means well fitted inhibition curve with a large enough effect in the signal ratio, with a control signal flat (not every such curve was filed as active); inconclusive means small, poorly fitted or top-dose-only effect, or effect the other way, or a change in a side signal; inactive means flat fitted curve, though single readings scatter; the % refers to the signal ratio. The list comes from a sample in which actives are over-represented; it also holds similar structures and randomly drawn compounds.

Experiment: qHTS Assay for Lipid Storage Modulators in Drosophila S3 Cells;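 on cell number change: cells counted by Cell Tracker Red CMTPX staining in the red channel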; on lipid storage change, negative = inhibition: on the % scale 0 is the no-effect control and ±100 the full control effect
Conditions: BODIPY lipid droplet fluorescence, 18-24 h, cells fed with added oleic acid; cell number change: measured here: cell count max response; series mostly up to 46.1 µM
Procedure, shortened: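 Drosophila S3 cells got compounds at several concentrations plus oleic acid (400 uM solution). Laser-scanning cytometry with 488 nm excitation read lipid droplets at 500-530 nm and cells at 575-640 nm. Percent activity was relative to 20 uM Triacsin C.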
Potency means the concentration at half of the fitted maximal effect.

Row | Structure (SMILES) | Potency | cell number change [%] | lipid storage change, negative = inhibition
1 | O=C(NCc1ccncc1)NC1CCCCC1 | inactive | 5.51 | 
2 | CCOc1ccc(-c2cc(N3C(=O)Nc4ccccc4N3O)on2)cc1 | 23.1 µM (active) | 24.4 | 
3 | N=c1oc2ccccc2cc1C(=O)Nc1ccc(F)cc1 | inactive | 0.805 | 
4 | CN1/C(=C\C(=O)C(F)F)C(C)(C)c2ccccc21 | inactive |  | 
5 | COc1cccc(NC(=O)CN2C(=O)NC(C)(CCC(C)C)C2=O)c1 (centres undefined) | inactive | 17.1 | 
6 | CC(C)(C)c1nnc(NC(=O)c2ccc3c(c2)OCO3)s1 | inactive | 5.88 | 
7 | CSS(=O)(=O)c1cccc2cccnc12 | 2.59 µM (active) | -61.8 | 
8 | CCC(=O)N1CCN(c2ccc(Cl)cc2NC(=O)Cc2ccccc2)CC1 | inactive | 12.9 | 
9 | CC(=C\c1ccccc1)/C=C1/SC(=S)N(CCC(=O)O)C1=O | inactive | 5.93 | 
10 | COc1ccc(C(=O)NC(=S)NNC(=O)c2ccco2)cc1 | inactive | -19.8 | 
11 | CN1CCN(C(=O)/C(=C\c2ccccc2)c2ccccc2)CC1 | 18.4 µM (active) | -17.9 | 
12 | COc1ccccc1NC(=O)Nc1cccc(NC(C)=O)c1 | inactive | -3.02 | 
13 | CCCCOc1ccc(NS(=O)(=O)c2ccc(-n3cnnn3)cc2)cc1 | inactive | -4.72 | 
14 | Cc1cc2ncn(-c3ncnc4sc5c(c34)CCCC5)c2cc1C | inactive | 8.27 | 
15 | Cc1cc[n+]2c3c(cccc13)CCC2 | inactive | 21.6 | 
16 | Cc1[nH]n(-c2ccccc2)c(=O)c1N=Nc1ccc2c(c1)OCO2 | inactive | -5.87 | 
17 | COCC(C)NC(=O)COc1ccc(Cl)cc1Cl (centres undefined) | inactive | 14.4 | 
18 | COC(=O)C1=CN(c2cccc(C(F)(F)F)c2)C=C(C(=O)OC)C1c1ccc(O)c(OC)c1 | inactive | -17.2 | 
19 | CCCCc1ccc(NC(=O)CSc2nc(=O)n(CCN3CCOCC3)c3c2CCC3)cc1 | inactive | 7.1 | 
20 | COC(=O)CN1C(=S)N(C)C(=O)/C1=C/c1cccs1 | inactive |  | 
21 | CCOc1ccc(S(=O)(=O)N2CCCC(C(=O)N3CCOCC3)C2)cc1Cl (centres undefined) | inactive | 16.4 | 
22 | NC1=NC(=O)/C(=C/c2cccs2)S1 | inactive | -5.63 | 
23 | O=C(/C=C/N1CCN(Cc2ccccc2)CC1)C(F)(F)F |  | 4.65 | -0.119% [at 9.22 µM] (inactive)
24 | Cc1cc(/C=C2\SC(=S)N(Cc3ccco3)C2=O)c(C)n1-c1ccccc1 | inactive | -3.86 | 

Row | Structure (SMILES) | Potency | cell number change [%] | lipid storage change, negative = inhibition
25 | C=CCOc1ccc(C(=O)Nc2ccccc2C(=O)NCc2cccnc2)cc1 | 3.26 µM (active) | 18.4 | 
26 | COc1ccccc1CN1CCCCCC1 | inactive | 10.4 | 
27 | O=C(Nc1ccccn1)c1cc(-n2cnnc2)ccc1Cl | inactive | -4.08 | 
28 | CC1CCC(N2CCN(c3ccc([N+](=O)[O-])cc3)CC2)CC1 (centres undefined) | inactive | -15.6 | 
29 | O=C1CCCN1CCNC(=S)Nc1ccccc1 | inactive | -13 | 
30 | O=C(COc1ccccc1[N+](=O)[O-])Nc1cc(C(=O)O)cc(C(=O)O)c1 | inactive | -6.55 | 
31 | COc1cc2oc3ccccc3c(=O)c2cc1OC | inactive | -9.58 | 
32 | O=C1c2ccccc2C(=O)N1Cc1ccccc1F | 29.1 µM (active) | 22.2 | 
33 | CCCCNc1c(-c2cccc(SC3CCCCC3)c2)nc2ccc(Cl)cn12 | inactive | 5.29 | 
34 | CCCc1cc(=O)oc2cc(C)cc(OCC(=O)NCc3ccncc3)c12 | inactive | 4.58 | 
35 | NS(=O)(=O)c1ccc(CCNC(=O)c2ccc3c(c2)OCO3)cc1 | 23.1 µM (active) | 21.4 | 
36 | CCOC(=O)C1CCN(S(=O)(=O)c2ccc(-c3ccccn3)s2)CC1 | inactive | 18.1 | 
37 | COc1cc(/C=C2\SC(=S)N(CCC(=O)Nc3ccccc3)C2=O)cc(OC)c1OC |  | 15 | -5.12% [at 9.22 µM] (inactive)
38 | COc1ccc(OC)c(CNC(=O)C2CCC(=O)N(CCCN3CCCC3=O)C2)c1 (centres undefined) | inactive | 15.9 | 
39 | O=C(Nc1ccccc1C(=O)Nc1ccccn1)c1cccc([N+](=O)[O-])c1 | inactive | 6.61 | 
40 | O=C(CS(=O)CC(=O)N(CC(=O)NC1CCCC1)c1ccc2c(c1)OCCO2)Nc1ccc(F)cc1 (centres undefined) | inactive | 11.4 | 
41 | Cc1c(C(=O)NCCCN2CCCC2=O)oc2ccc(S(=O)(=O)N3CCOCC3)cc12 | inactive | -0.135 | 
42 | O=C(COc1ccccc1)N1CCNC1=O | 11.6 µM (active) | -10.9 | 
43 | COc1ccc(NC(=O)c2cc(S(=O)(=O)N3CCCCC3)ccc2OC)cc1 | inactive | -15.6 | 
44 | COc1cc(/C=C/C(=O)O)cc(S(=O)(=O)NCCO)c1OC | inactive | -11.7 | 
45 | CCCCn1c(CNC(=O)C(C)(C)C)nc2ccccc21 | inactive | -1.23 | 
46 | O=C1[C@@H]2Cc3c([nH]c4ccccc34)C(c3ccc([N+](=O)[O-])cc3)N2C(=O)CN1C1CC1 (some centres undefined) | inactive | 5.54 | 
47 | CCCCCCNC(=O)c1cc(-c2ccco2)nc2ccccc12 | inactive | -17.2 | 
48 | CCc1ccc(S(=O)(=O)Nc2ccncc2)cc1 | inactive | -6.32 | 
